# Sampled rows, rich in hits. Any-hit rate of the full collection: about 0.74%.
# RECQ1 helicase: qHTS Assay for Inhibitors of RecQ-Like Dna Helicase 1 (RECQ1); AID 2549, 2010; 240,000 tested, 0.54% active; RECQ1 DNA unwinding, red fluorescence kinetic read; Potency, µM (titrated, usually from 57.3 µM), usual class: inhibitors; ATP-dependent DNA helicase Q1 (Homo sapiens), P46063; note: nearly all actives have a fitted effect of over 30% in size
#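 RECQ1T1 50 nM; forked duplex (20 bp + 30-nt ss tails) 200 nM, ATP 2 mM final; pH 8.0, 2 mM MgCl2, 2.5 ug/ml poly(dI-dC); 15 min compound preincubation; discontinuous kinetic read over 2 h at RT.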
# Tb PGK inh: qHTS Assay to Find Inhibitors of Phosphoglycerate Kinase | Phosphoglycerate kinase, glycosomal (Trypanosoma brucei brucei), P07378 | PGK/GAPDH coupled, Kinase-Glo luminescence, 60 min | Potency, µM (doses to about 57.5 µM), usual class: inhibitors | 380,000 tested, 0.043% active | AID 602233, 2012; note: nearly all actives have a fitted effect of over 60% in size
#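 Luminescent ATP detection (Kinase-Glo Plus) follows a 60-minute room-temperature incubation, with wells lacking PGK as controls. Buffer: 100 mM TEA (pH 7.6), 5 mM MgCl2, 0.01% Tween-20. Coupling enzyme GAPDH (100 nM final) supplies unstable 1,3-BPG in-well.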
# BLM inh: qHTS Assay for Inhibitors of Bloom's syndrome helicase (BLM) | RecQ-like DNA helicase BLM (Homo sapiens), P54132 | Potency, µM (doses to about 56.1 µM), usual class: inhibitors | 350,000 tested, 0.2% active | recombinant BLM DNA unwinding, fluorescence dequenching; note: nearly all actives have a fitted effect of over 35% in size
# Target sequence (P54132 whole entry, looked up): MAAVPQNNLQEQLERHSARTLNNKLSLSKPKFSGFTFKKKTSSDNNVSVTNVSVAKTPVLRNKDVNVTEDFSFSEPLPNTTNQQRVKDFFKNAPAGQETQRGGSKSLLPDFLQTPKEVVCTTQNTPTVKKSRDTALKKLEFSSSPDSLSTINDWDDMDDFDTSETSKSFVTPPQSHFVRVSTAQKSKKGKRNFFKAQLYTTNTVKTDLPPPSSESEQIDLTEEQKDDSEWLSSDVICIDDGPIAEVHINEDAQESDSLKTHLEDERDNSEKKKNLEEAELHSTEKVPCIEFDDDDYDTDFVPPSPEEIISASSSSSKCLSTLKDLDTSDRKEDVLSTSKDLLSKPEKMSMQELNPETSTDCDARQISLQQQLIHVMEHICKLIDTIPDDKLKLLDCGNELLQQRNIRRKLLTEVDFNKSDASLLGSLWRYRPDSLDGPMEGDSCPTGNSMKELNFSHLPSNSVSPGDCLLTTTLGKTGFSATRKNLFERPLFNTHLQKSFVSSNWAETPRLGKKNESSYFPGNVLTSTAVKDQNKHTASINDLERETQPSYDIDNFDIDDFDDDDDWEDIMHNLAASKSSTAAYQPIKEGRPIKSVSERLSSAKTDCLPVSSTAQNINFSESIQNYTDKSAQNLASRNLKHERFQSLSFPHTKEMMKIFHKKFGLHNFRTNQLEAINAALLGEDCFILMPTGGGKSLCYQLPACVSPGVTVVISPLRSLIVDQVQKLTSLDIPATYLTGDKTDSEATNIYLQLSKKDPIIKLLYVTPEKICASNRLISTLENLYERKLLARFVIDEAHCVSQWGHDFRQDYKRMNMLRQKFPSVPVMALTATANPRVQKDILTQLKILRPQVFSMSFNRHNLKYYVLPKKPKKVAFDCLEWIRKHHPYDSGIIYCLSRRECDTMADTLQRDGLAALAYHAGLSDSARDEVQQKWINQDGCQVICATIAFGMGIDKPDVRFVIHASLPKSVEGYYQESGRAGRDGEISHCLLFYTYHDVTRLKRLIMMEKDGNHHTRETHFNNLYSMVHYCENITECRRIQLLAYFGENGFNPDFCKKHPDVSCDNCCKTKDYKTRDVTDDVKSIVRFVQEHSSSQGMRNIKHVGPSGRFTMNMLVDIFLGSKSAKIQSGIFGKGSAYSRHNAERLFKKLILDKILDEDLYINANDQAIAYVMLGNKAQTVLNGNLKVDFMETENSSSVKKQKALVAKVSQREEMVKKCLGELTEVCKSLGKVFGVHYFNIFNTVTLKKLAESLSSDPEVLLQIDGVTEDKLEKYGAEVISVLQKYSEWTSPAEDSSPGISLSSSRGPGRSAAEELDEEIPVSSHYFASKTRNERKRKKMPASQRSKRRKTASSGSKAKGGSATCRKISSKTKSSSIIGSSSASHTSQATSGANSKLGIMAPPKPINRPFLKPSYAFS
# FEN1 inh: qHTS Assay for the Inhibitors of Human Flap endonuclease 1 (FEN1); Recombinant FEN1 flap cleavage, fluorescence, 15 min; P39748; 390,000 tested, 0.35% active; Potency, µM (doses to about 114 µM), hits mostly inhibitors; AID 588795, 2011; note: nearly all actives have a fitted effect of over 65% in size
#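 Quantitative HTS format: each compound was titrated, incubated with 10 nM nuclease for 15 min at room temperature, then challenged with flap substrate at 50 nM final. Signal change over 15 min gave concentration–effect curves.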
# APEX1 inh: qHTS Assay for Inhibitors of the Human Apurinic/apyrimidinic Endonuclease 1 (APE1); AID 2517, 2012; 350,000 tested, 0.35% active; recombinant APE1, TAMRA/BHQ-2 abasic DNA cleavage fluorescence; Potency, µM (doses to about 65.8 µM), most hits filed as inhibitors; DNA repair nuclease/redox regulator APEX1 (Homo sapiens), P27695; note: nearly all actives have a fitted effect of over 55% in size
#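 APE1 at 0.75 nM preincubated 15 min at room temperature with compound. Reaction then started with 50 nM double-stranded THF-abasic substrate labelled with TAMRA/BHQ-2, and 525/598 nm fluorescence read kinetically. Activity taken as third-minus-first read difference, normalized to DMSO and NSC13755 controls.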
# A number is an active result; n = inactive; u = inconclusive; x = no result shown; ! = repeats disagree; [ ] = another dose, or the depositor's remark. Calls come from the whole dose curve; as a rule, active = well fitted curve in the direction sought with a large enough effect; inconclusive = small, poorly fitted or top-dose-only effect, or another doubt; inactive = no such curve, though single readings can be large; an effect the other way counts as inactive or inconclusive.
SMILES,RECQ1 helicase,Tb PGK inh,BLM inh,FEN1 inh,APEX1 inh
CCc1nnc(NS(=O)(=O)c2ccc(NC(=S)Nc3ccc(F)cc3)cc2)s1,n,n,n,n,n
O=S(=O)(Nc1cc2nc3ccccc3nc2n1Cc1ccccc1)c1ccc(Cl)cc1,n,n,5µM,n,n
COc1cc(C2Nc3cccc4cccc(c34)N2)ccc1O,x,n,n,n,n
Cc1ccccc1Nc1c(-c2ccc(Cl)s2)nc2cccc(C)n12,x,n,n,n,x
Cc1ccc2c3c(cccc13)-c1ccccc1C2=O,n,n,n,u,n
CCSc1nnc(NC(=O)CSc2sc3c(O)cc(=O)[nH]c3c2C#N)s1,x,u,n,35µM,n[12.4 µM]
COc1cc(-c2nnc(COC(=O)c3ccc(C)o3)o2)cc(OC)c1OC,x,n,x,n,24µM
CCOC(=O)NC1(Nc2ccc(C)cc2)Oc2ccccc2O1,n,n,n,n,n
CCOc1ccc(C=NNc2ccc(S(=O)(=O)Nc3ccccc3C(=O)O)cc2[N+](=O)[O-])cc1OC,x,u,x,79µM,17µM
CCN(CCN(C)C)C(=O)c1ccc2c(c1NCCO)C(=O)c1ccccc1C2=O,n,n,18µM,u,n
COc1ccc(OCCOc2ccc(/C=C3\C(=N)N4N=C(C)SC4=NC3=O)cc2)cc1,x,n,x,n,9.5µM
COc1ccc(CCC(=O)O)c(O)c1,n,u,n,n,16µM
CN1C(=O)C2(c3ccccc31)N(c1ccc(Br)cc1)C(=O)CS2(=O)=O (stereo not given),x,n,n,n,x
Cc1cccc(CNc2ncnc3ccc(-c4ccc5c(c4)OCO5)cc23)c1,n,n,n,u,n
COc1ccc(CN2CCNC(=O)C2CC(=O)NC2CCCCCC2)c(C)c1C (stereo not given),x,n,n,n,n
C=CCn1c(SCC(=O)NC(=O)NCc2ccco2)nc2sc(CC)cc2c1=O,n,n,n,n,32µM
NCCCC[C@H]1NC(=O)[C@H](CCC(=O)O)NC(=O)c2cc([N+](=O)[O-])cc(I)c2OCC[C@@H](C(N)=O)NC1=O,n,u,n,22µM,u
COc1ccc(-c2noc(C3CCCN(C(=O)c4ccc(F)cc4)C3)n2)cc1 (stereo not given),x,n,n,89µM,n
Cc1ccc2nc(/C(C#N)=C/c3ccc(-c4cccc(Cl)c4)o3)[nH]c2c1,x,n,n,n,x
COc1cc(C(=O)NCC(c2ccc3c(c2)OCO3)N2CCN(C)CC2)cc(OC)c1OC (stereo not given),x,n,n,n,x
CC1(C)C=C2C(=NN(c3ccccc3)C(N)=C2C#N)CO1,x,n,18µM,n,n
CC1(C)CC(=O)C(C(C2=C(O)CC(C)(C)CC2=O)c2ccc([N+](=O)[O-])cc2)C(=O)C1 (stereo not given),n,n,n,n,n
O=c1cc(-c2ccc(O)c(O)c2)oc2cc(OC3OC(CO)C(O)C(O)C3O)cc(O)c12 (stereo not given),20µM,x,n,x,u
C/C=C\C=C/C(=O)Nc1cccc(C2=NOC3(C2)C[C@@H](C(N)=O)N(C(=O)/C=C/CC)C3)c1 (stereo not given in full),n,n,n,n,n
CC1=NN2C(=N)/C(=C\c3cc(C)n(-c4ccccc4)c3C)C(=O)N=C2S1,n,n,n,n,n
SMILES,RECQ1 helicase,Tb PGK inh,BLM inh,FEN1 inh,APEX1 inh
O=C(O)c1ccc(COc2ccccc2/C=C2\NC(=O)N(Cc3ccc(F)cc3)C2=O)cc1,n,n,n,u,n
CC1(C)CCC[C@]2(C)C3CC(=O)O[C@@]3(C)CC[C@H]12 (stereo not given in full),n,x,n,x,n
CCCCCOC(=O)CCN1C(=O)/C(=C2\SC(=S)N(CCC(=O)OCCCCC)C2=O)SC1=S,1.6µM,n,n,n,n
O=C(/C=C/c1ccc(Br)o1)OCc1nc2ccsc2c(=O)[nH]1,x,u,x,79µM,u
CCCN1CCN(CCCNC(=O)c2ccc3c(c2)sc2nc(-c4ccc(OC)cc4)cn23)CC1,x,n,n,n,x
C#Cc1ccc([C@H]2C=C(C(=O)O)O[C@@H](OCc3ccc(CO)cc3)C2)cc1,n,n,n,n,32µM
N#C/C(=C\c1ccc(N2CCOCC2)c([N+](=O)[O-])c1)c1nc2ccccc2[nH]1,n,n,n,u,u
COc1ccc(Cl)cc1NC(=O)N1CCN(S(C)(=O)=O)CC1,n,n,n,n,n
COC(CC(=O)NNC(=S)Nc1ccccc1)OC,14µM,n,n,n,u
CC(Sc1nnc(Cc2cccs2)n1C1CCCCC1)C(N)=O (stereo not given),n,n,n,n,n
O=S(=O)(NCc1ccccc1)c1ccc(Cl)cc1,n,n,n,n,n
O=S(=O)(c1ccc(NC(=S)N/N=C/c2ccc(O)c(O)c2)cc1)N1CCOCC1,u,n,n,n,13µM
Cn1c(SCC(=O)Nc2nccs2)nnc1-c1ccc(S(=O)(=O)N2CCCC2)cc1,n,n,n,n,n
COc1ccc(-c2csc(NC(=O)CSc3nc(C)cs3)n2)cc1,x,n,x,n,x
CCCC(=O)OCCNc1cc(SCc2ccco2)c2nonc2c1[N+](=O)[O-],n,n,13µM,n,n
CC1=C(O)C(=O)C(C2=C(O)C(=O)C(C)=C(O)C2=O)=C(O)C1=O,x,u,x,n,x
C/C(N)=C(/C#N)C(=O)CSc1nnnn1-c1ccc(C)cc1,20µM,n,n,n,n
COc1ccccc1NC(=O)CSc1sc2c(O)cc(=O)[nH]c2c1C#N,x,n,n,50µM,n[12.4 µM]
Oc1cc2c(cc1O)[C@H]1c3ccc(O)c(O)c3OC[C@@]1(O)C2,n,u,n,35µM,u
COC(=O)CCC(=O)OC1(C)C(=O)C=C2C=C(c3ccsc3)OC=C2C1=O (stereo not given),n,n,n,32µM,n
CC1=CC2(O)OCCN(CCO)C2=CC1=O (stereo not given),25µM,x,u,n,u
O=C1S/C(=C\C=C\c2ccco2)C(=O)N1c1ccc(O)cc1,n,n,25µM,n,n
CCOc1ccc2[nH]c(=O)c(CN(Cc3cccnc3)C(=O)Nc3ccccc3OC)cc2c1,n,n,n,n,u
CCOC(=O)c1nnsc1NC(C)=O,n,n,n,n,n
CCOc1ccccc1Nc1nc(-c2cccc(Cl)c2)c2c(n1)-c1ccccc1OC2,x,n,n,50µM,x
SMILES,RECQ1 helicase,Tb PGK inh,BLM inh,FEN1 inh,APEX1 inh
O=c1c2ccccc2sn1-c1ccc(F)cc1,x,n,x,79µM,n
COc1cccc(CNC(=O)CC2C(=O)NCCN2Cc2ccoc2)c1OC (stereo not given),n,n,n,n,n
[N-]=C=C1C(=O)NC(=O)C([n+]2ccc(-c3ccncc3)cc2)C1c1ccccc1C(F)(F)F (stereo not given),n,n,n,n,n
CCN(CC)CCOc1ccc(Br)cc1,n,x,n,n,n
COc1ccc(/C=N/Nc2cc(C)nc(-n3nc(C)cc3C)n2)c(OC)c1,n,n,n,n,n
Cc1ccc(S(=O)(=O)C(CNC(=O)Cc2ccc(Cl)cc2)c2cccs2)cc1 (stereo not given),x,n,n,n,x
Cc1cccc(NC(=O)CN(CCc2ccccc2)S(C)(=O)=O)c1,x,n,n,n,n
